Assay outcomes (PubChem)
Only some compounds are listed: those with a hit (about 12% of all), similar ones and a draw of the others.
RORgamma inh – ROR gamma (mouse) transcription inhibition; P51450; Drosophila S2 Gal4-RORgamma UAS-luciferase reporter, 20 h; Potency, µM (titrated, usually from 53.6 µM), inactives show at the top dose activity change, negative = inhibition, usual class: inhibitors; 310,000 compounds, 5.4% hits; note: potency is the fitted concentration of half-maximal effect; % is set by controls: 0 for no effect and ±100 for the full control effect; nearly all actives have a fitted effect of over 60% in size
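Luminescence from a UAS-regulated Photinus luciferase reporter in stably transfected Drosophila Schneider cells is measured; decreased signal marks ROR gamma inhibition. Fusion expression is induced by 700 uM copper sulfate for 20 hr.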
ALDH1A1 inh-1 – inhibitors of human aldehyde dehydrogenase 1A1. AID 1030. P00352. 220,000 compounds, 7.3% hits. Potency, µM (highest dose often 75.3 µM), for the others: at the top dose activity, negative = inhibition, usual class: inhibitors. Purified ALDH1A1, NADH fluorescence, propionaldehyde substrate; active = well fitted inhibition curve with a large enough effect, not every such curve was filed as active; inconclusive = small, poorly fitted or top-dose-only effect, or another doubt; inactive = no such curve, though single readings can be large or run the other way;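 note: potency is the fitted concentration of half-maximal effect; plate controls were no enzyme wells and a reference inhibitor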
Target sequence (P00352 whole entry, looked up): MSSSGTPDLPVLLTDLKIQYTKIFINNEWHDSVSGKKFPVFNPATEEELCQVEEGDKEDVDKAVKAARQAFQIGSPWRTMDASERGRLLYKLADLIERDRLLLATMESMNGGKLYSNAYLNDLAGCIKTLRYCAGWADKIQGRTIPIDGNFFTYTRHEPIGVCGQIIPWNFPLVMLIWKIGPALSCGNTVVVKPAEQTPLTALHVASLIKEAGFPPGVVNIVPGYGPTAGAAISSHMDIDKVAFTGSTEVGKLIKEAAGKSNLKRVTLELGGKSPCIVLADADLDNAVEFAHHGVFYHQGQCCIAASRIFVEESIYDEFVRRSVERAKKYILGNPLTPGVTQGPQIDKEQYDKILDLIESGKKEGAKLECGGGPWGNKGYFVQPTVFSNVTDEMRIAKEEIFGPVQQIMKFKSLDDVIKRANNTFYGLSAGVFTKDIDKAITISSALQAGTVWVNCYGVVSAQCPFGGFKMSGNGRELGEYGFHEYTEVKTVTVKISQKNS
Gal4-VP16 FLuc – Gal4-VP16 reporter inhibition counter-screen | Potency, µM (series often up to 53.6 µM), inactives show top-dose activity, negative = inhibition, hits mostly inhibitors | 310,000 compounds, 3.5% hits | Drosophila S2 Gal4-VP16 UAS-luciferase, luminescence, 20 h;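 note: Gal4-VP16 expression switched on by copper sulfate through the metallothionein promoter; potency is the fitted concentration of half-maximal effect; % is set by controls: 0 for no effect and ±100 for the full control effect; nearly all actives have a fitted effect of over 50% in size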
Sfp inh – Sfp phosphopantetheinyl transferase inhibition. 310,000 compounds, 3.5% hits. Potency, µM, inactives show largest response in the series, negative = inhibition, actives largely listed as inhibitors. Biochemical Sfp PPTase activity, qHTS. Q9F4F7;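 note: the enzyme is Sfp with the accession as filed and its product quenches rhodamine fluorescence; potency is the fitted concentration of half-maximal effect; 0% = enzyme reaction without inhibitor and -100% = no enzyme wells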
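Step 1, compound plus 15 nM Sfp-PPTase, 15 min, room temperature. Step 2, add rhodamine-CoA (5 uM) and BHQ-2-YbbR (12.5 uM). Step 3, read 525/598 nm fluorescence at 0 and 30 min.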
PLK1 PBD inh – inhibitors of human PLK1 polo-box domain binding. P53350. Plk1 PBD binding of FITC phosphopeptide, fluorescence polarization. Potency, µM, without a hit: max response, negative = inhibition, usual class: inhibitors. 360,000 compounds, 2.8% hits. AID 720504; note: potency is the fitted concentration of half-maximal effect; series mostly up to about 57 µM; % is set by controls: 0 for no effect and ±100 for the full control effect; nearly all actives have a fitted effect of over 65% in size
ALDH1A1 inh-2 – Inhibits human ALDH1A1, confirmation and counter-screen; Potency, µM (series often up to 57.1 µM), for inactives: at the top dose activity change, negative = inhibition, usual class: inhibitors; purified ALDH1A1, NADH fluorescence, propionaldehyde/NAD+; 90 compounds, 90% hits; AID 493210; shares compounds with ALDH1A1 inh-1; calls by dose curve
Starred values were filed as active, the others as inactive; ? = inconclusive; · = no result shown; [ ] = dose if it differs, or a comment. Unless noted, calls come from the whole dose curve; as a rule, active = well fitted curve in the direction sought with a large enough effect; inconclusive = small, poorly fitted or top-dose-only effect, or another doubt; inactive = no such curve, though single readings can be large; an effect the other way counts as inactive or inconclusive.

SMILES | RORgamma inh | ALDH1A1 inh-1 | Gal4-VP16 FLuc | Sfp inh | PLK1 PBD inh | ALDH1A1 inh-2
Cc1cc(C2(c3cc(C)c(O)c(C(=O)O)c3)OS(=O)(=O)c3ccccc32)cc(C(=O)O)c1O | · | 14%[13.5 µM] | · | · | · | ·
CC(=O)CC1OC(=O)C(Br)=C1NCc1ccccc1 (stereo not given) | ? | ? | 20µM* | -10% | 27µM* | ·
O=C(CSc1nnnn1-c1ccccc1Cl)Nc1ccc2c(c1)OCCO2 | -8% | 0.22µM* | ? | 21% | -23% | 0.25µM*
O=c1cnc2cnc(Nc3ccccc3)nc2n1Cc1cccs1 | -7% | 1% | ? | 0% | · | ·
O=c1cc(-c2ccccc2Cl)oc2cc(O)cc(O)c12 | 6% | ? | 4% | -10% | -9% | ·
N/C(=N\OC(=O)c1ccc(Cl)cc1)c1ccc(Cl)cc1 | -32% | -4% | 5% | 17% | -1% | ·
Cc1cccc(C)c1NC(=O)C(C1CC1)n1c(-c2ccc(-c3ccccc3)cc2)nc2ccccc21 (stereo not given) | · | · | · | · | 5% | ·
COCCNC(=O)C1(C)CCN(C(=O)c2ccc(OC)c(F)c2)C1 (stereo not given) | · | · | · | · | 5% | ·
C=Cc1ccc(Cn2c(C)c(C(=O)NCc3ccccc3C(F)(F)F)sc2=O)cc1 | · | · | · | · | -2% | ·
C=C1C[C@@]23C[C@]1(O)CC[C@@H]2[C@]12C=C[C@@H](O)[C@](C)(C(=O)O1)[C@H]2[C@H]3C(=O)O | 2%[16.9 µM] | -3%[20.9 µM] | 8%[17 µM] | -2% | · | ·
COc1ccc(C(=O)CC(=O)C(=O)Nc2cc(C)ccc2C)cc1 | 7.1µM* | · | 10µM* | 21% | -16% | ·
CCCCCSc1nc2c(c(=O)[nH]c(=O)n2C)n1CCc1ccccc1 | -7% | 0.71µM* | -2% | 11% | -9% | 1.3µM*
CCCCCCCCN1C(=O)[C@H](CC(=O)NCCCOCCCC)C[C@@]2(C(=O)OCC)CCCC=C12 | · | · | · | · | 5% | ·
COC(=O)c1ccsc1NC(=O)CSc1nnnn1-c1ccccc1SC | -3% | 0.13µM* | -8% | 13% | -8% | 0.32µM*
Cc1ccc(NC(=O)Cc2ccc3c(c2)CCCC3)cc1C | 26% | ? | -2% | -6% | ? | ·
CCC1(c2ccccc2)NC(=O)N(CC(=O)Nc2ccc(OC)nc2)C1=O (stereo not given) | ? | · | 4% | 7% | 13µM* | ·
CC1CCN(Cc2nc3c(c(=O)n(C)c(=O)n3C)n2CCCc2ccccc2)CC1 | -20% | 0.63µM* | -9% | 14% | -12% | 0.5µM*
C=C(C)C(=O)OCC(C)O (stereo not given) | -9% | -1% | -1% | · | · | ·
COC(=O)Cc1ccc(NC(=S)NC(C)(C)C)cc1 | ? | -6% | -13% | 1% | -8% | ·
Cc1cccc(-n2ccnc2CN2CCN(C3CCCC3)C(CCO)C2)c1 (stereo not given) | -25% | -5% | -16% | -7% | -2% | ·
CC(C)C(Sc1nc(-c2ccccc2)cc(-c2ccccc2)c1C#N)C(=O)O (stereo not given) | -7% | ? | ? | -1% | 19µM* | ·
O=C(CC1(O)C(=O)N(Cc2ccccc2)c2ccccc21)c1ccncc1 (stereo not given) | -8% | 0.071µM* | -5% | -7% | -8% | 0.25µM*
COc1cc(NC(=O)CN2CCN(S(=O)(=O)c3ccc(C(C)C)cc3)CC2)cc(OC)c1 | 1% | 2.2µM* | 5% | -2% | ? | 3.2µM*
CCCCn1c(CN(Cc2ccccc2)Cc2ccccc2)nc2c1c(=O)n(C)c(=O)n2C | · | · | · | · | -2% | ·
COc1ccc(-n2c(C)cc(C(=O)COC(=O)c3ccc(O)cc3O)c2C)cc1 | · | · | · | · | 10% | ·
SMILES | RORgamma inh | ALDH1A1 inh-1 | Gal4-VP16 FLuc | Sfp inh | PLK1 PBD inh | ALDH1A1 inh-2
CSc1ccccc1OCc1cc(C(=O)N2CCc3sccc3C2)no1 | 12% | · | 13% | 14% | ? | ·
O=S(=O)(NCCS(=O)(=O)N1CCN(c2ccc(F)cc2)CC1)c1ccc(F)cc1 | · | · | · | · | 9% | ·
O=C1C=CC(=O)C2=C1C1c3ccccc3C2c2ccccc21 | 10µM* | 0.71µM* | ? | 3.2µM* | · | 0.56µM*
O=C(N/N=C\C=C\c1ccc2c(c1)OCO2)c1ccc(F)cc1 | 2.2µM* | -4% | 5.6µM* | 10% | 0% | ·
CS(=O)(=O)c1ccc(Cn2c3c(c4cc(F)cc(F)c42)CCC[C@H]3CC(=O)O)cc1 | 30% | 0.11µM* | ? | -8% | · | 0.35µM*
C[N+](C)(C)CCC(=O)c1cccc2ccccc12 | · | 0.071µM* | · | 18µM* | · | 0.035µM*
Cc1cccc2c1N(CCCOc1ccccc1)C(=O)C2=O | -44% | 0.035µM* | ? | 2% | ? | 0.045µM*
CC(C)N(C(=O)CN1C(=O)C(=O)c2ccccc21)c1ccccc1 | 2% | 0.028µM* | -9% | 6% | -1% | 0.035µM*
COc1ccccc1Nc1ccc(N)cc1 | -6% | 28µM* | 7% | -15% | -21% | ·
COc1ccc(C(=O)CCNc2ccc3c(c2)OCCO3)cc1 | -34% | 0.32µM* | 8% | -8% | -6% | 4µM*
Cc1cccc(Cn2c(N3CCCCC3C)nc3c2c(=O)[nH]c(=O)n3C)c1 (stereo not given) | ? | 0.28µM* | -15% | -3% | 0% | 0.25µM*
O=S(=O)(Nc1nc2ccccc2[nH]1)c1ccccc1 | -11% | ? | -6% | -7% | -5% | ·
Nc1nc(-c2cccnc2)cc(-c2cc(-c3cccnc3)nc(N)n2)n1 | · | 6%[13.5 µM] | · | · | · | ·
COCCCN(CC(=O)O)S(=O)(=O)c1cccc(Cl)c1 | 22% | 7% | 2% | 29% | 3% | ·
O=C(CCNc1ccccc1)c1ccc2c(c1)OCO2 | -41% | 0.89µM* | -21% | 3% | -7% | 2.2µM*
COc1ccc(OC)c(-n2nnnc2SCC(=O)Nc2nc(C)c(C)s2)c1 | -1% | ? | -15% | 8% | ? | 1.8µM*
CCC(=O)Nc1ccc(NC(=O)CSc2nnnn2-c2ccc3c(c2)OCCO3)cc1 | -4% | 8% | 2% | 0% | -18% | ·
Cc1ccc(S(=O)(=O)N[C@@H](Cc2ccccc2)C(=O)CCl)cc1 | ? | 0.79µM* | 16µM* | 0% | ? | 0.45µM*
Cc1noc(C)c1C(=O)N1CCC2(CCCN(C(=O)Nc3cccc(F)c3)C2)CC1 | 9% | 3% | 7% | 9% | · | ·
CCCCC1Cc2[nH]c(=S)[nH]c(=O)c2C(c2ccc(F)cc2)O1 (stereo not given) | · | · | · | · | -11% | ·
COCCN(C(=O)Cc1cccs1)C(C(=O)NCc1ccc(OC)cc1)c1ccc(C(C)C)cc1 (stereo not given) | ? | 0.28µM* | 10% | -7% | -1% | 0.25µM*
